Results published in PubChem BioAssay AID977630 (Broad Institute, 2014).
Screen size: about 1,600 compounds; fewer than 10 were called active. Roughly 48% stayed inconclusive and do not appear here.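 The calls were made as follows: active = Normal-ribosome green reporter loss at least double humanized-ribosome red reporter loss, with overall culture growth inhibition under a set limit; inconclusive = no clear call, values can overlap the other calls; inactive = the rest.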 These entries were drawn from the full list. Results with a measured potency or affinity are listed apart.

Assay: growth inhibition of wild-type GFP E. coli, H38-humanized RFP comparator, dose response, H38 mutant RFP vs wild-type GFP, cherry-pick (AID 977630);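 also: wild-type GFP strain mixed equally with humanized-ribosome H38 mutant expressing RFP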
Details: mixed culture, 24 h; series mostly up to 50 µM

outcome, inactive:
COC(=O)c1ccc(CSc2nc3ccccc3s2)o1
COc1ccccc1-c1noc2ncnc(Nc3ccccc3C)c12
O=C(c1cccs1)c1c[nH]cc1-c1ccccc1
Cc1ccc(CSCC(=O)Nc2ccccc2F)cc1
COc1ccc(NC(=O)c2ccc(COc3ccccc3Br)o2)c(OC)c1
CCc1nnc(NC(=O)CSc2ncc(-c3ccccc3)[nH]2)s1
COc1cccc(NC(=O)C2CCC(CNS(=O)(=O)c3cccc4cccnc34)CC2)c1 (stereo not given)
CCOC(=O)c1sc(Nc2cccc(Cl)c2)nc1C
Cn1c(=O)n(C)c2cc([N+](=O)[O-])c(N3CCN(C(=O)c4cccc(F)c4)CC3)cc21
Brc1ccc(-c2nc3c4ccccc4ccn3c2Cc2ccccc2)cc1
CCN(CC)CC(=O)Nc1sc2c(c1C(=O)c1ccccc1OC)CCC2
O=S(=O)(Cc1ccco1)Cc1nc(-c2ccc(Cl)cc2)cs1
Cc1ccccc1NS(=O)(=O)c1cc(C(=O)NCCC2=CCCCC2)ccc1C
Cc1c(CCOC(=O)C23CC4CC(CC(C4)C2)C3)sc[n+]1Cc1ccccc1
O=C(CSc1nnc(-c2ccccc2F)n1C1CC1)Nc1cccnc1Cl
CSc1ccc(CN(C)CC(=O)NC(C)c2ccccc2)cc1 (stereo not given)
COc1cc[n+]([O-])cc1[N+](=O)[O-]
COc1ccc(OC2C(=O)N(Cc3ccc4c(c3)OCO4)C2c2sccc2C)cc1 (stereo not given)
COc1ccc(C(=O)C[n+]2ccc3c(c2)nc(-c2cc(OC)c(OC)cc2OC)n3C)cc1
c1coc(CSc2ncnc3c2oc2ccccc23)c1
COc1cccc(SCC(=O)N2CCN(c3ccccc3)CC2)c1
COc1ccc(C(=O)CSc2nc3ccccc3n2CC(=O)c2ccccc2)cc1
O=C(Nc1cscc1S(=O)(=O)c1ccccc1)c1ccccc1Cl
CC1Cc2ccccc2N1C(=O)CN1C(=O)NC(C)(CCc2ccccc2)C1=O (stereo not given)
O=C(COC(=O)c1ccc(O)cc1)Nc1ccccc1
O=S(=O)(NC1c2cccc3cccc(c23)C1Sc1ncccn1)c1ccccc1 (stereo not given)
O=[N+]([O-])c1ccc(/C=C/c2ccc3cccc([N+](=O)[O-])c3n2)cc1
Cc1cc(C(=O)Nc2ccc(Cl)cc2)c(C)n1Cc1cccs1
CCCCOc1ccc(-c2nnn(CCC(=O)N3CCOCC3)n2)cc1
Cc1ccnc(NS(=O)(=O)c2ccc(NC(=O)c3ccc4c(c3)OCCO4)cc2)n1
CN1N=C2c3ccccc3CCC2C1c1ccc(F)cc1 (stereo not given)
COc1ccc(-c2nc(NC(C)=O)sc2-c2ccccc2)cc1
Nc1ccccc1Sc1c[nH]c2ccccc12
CCc1cccc(CC)c1NC(=O)Cn1c(-c2ccc(F)cc2)noc1=O
Cc1ccc(C)c(N2CCN(C(=O)CCS(=O)(=O)c3ccc4c(c3)oc(=O)n4C)CC2)c1
CCOC(=O)c1cc2nc(-c3ccccc3)cc(C)n2n1
O=C(NCc1ccccc1)C1C(=O)Nc2ccccc2C(=O)N1c1ccc2c(c1)OCCO2 (stereo not given)
CSc1ccccc1NC(=O)CN(c1cccc(C)c1)S(C)(=O)=O
CC(OC(=O)COc1ccccc1)C(=O)NC1CCCC1 (stereo not given)
O=S(=O)(c1ccc(Cl)cc1)N1CCN=C1SCc1cccc(Cl)c1
CCCN1C(=O)C(O)(c2c(C)[nH]c3ccccc23)c2ccccc21 (stereo not given)
COc1ccc(CNC(=O)c2sc3nc4c(c(C(F)(F)F)c3c2N)CCC4)cc1OC
CN(Cc1ccc([N+](=O)[O-])cc1)c1ccccc1
Cc1ccc(NCC(=O)c2ccc(C)cc2)cc1
Cn1c(=O)c2c(-c3ccccc3)n(-c3cc([N+](=O)[O-])ccc3N)cc2n(C)c1=O
CC1(C(=O)NS(=O)(=O)c2cccc(C#N)c2)CCN1C(=O)C1(c2ccc(Cl)cc2)CCC1 (stereo not given)
C[C@@H]1CN([C@@H](C)CO)C(=O)c2cccc(NC(=O)c3nc4ccccc4s3)c2O[C@@H]1CN(C)CC1CC1
Cc1nc(-c2ccc([N+](=O)[O-])cc2)c(-c2ccccc2)o1
O=C(CN1CCN(S(=O)(=O)c2ccc(Cl)cc2)CC1)Nc1ccc2c(c1)CCC2
CC(NC(=O)c1ccncc1)c1ccc(Cl)cc1Cl (stereo not given)
O=C(Nc1ccn(Cc2ccc(Cl)cc2)n1)c1ccccc1
CCCOC(=O)c1ccc(NC(=O)c2nc3nc(C)cc(C)n3n2)cc1
C[C@@H]1CCCCO[C@H](CN(C)C(=O)CCCN(C)C)[C@H](C)CN([C@@H](C)CO)C(=O)c2cc(NC(=O)Nc3cccc4ccccc34)ccc2O1
CCOc1ccccc1C(=O)NCC(=O)OCCOc1cccc(Cl)c1
CCOC(=O)C(C)(C)n1nnc(-c2ccc([N+](=O)[O-])cc2)n1
O=c1c2ccccc2nc(SCc2ccccc2)n1CC1CCCO1 (stereo not given)
Cc1ccc(N2C(=S)NC3c4cc(Cl)ccc4OC2(C)C3C(=O)N(C)C)cc1 (stereo not given)
CC1(c2ccc3ccccc3c2)NC(=O)N(CC(=O)N2CCN(c3ccccc3O)CC2)C1=O (stereo not given)
O=C(Nc1ccc(Br)cc1)c1cccnc1N1CCCCC1
CCc1ccc2nc(SCC(=O)Nc3ccccc3N3CCOCC3)c(C#N)cc2c1
CSc1nc2ccc(NS(=O)(=O)c3ccc([N+](=O)[O-])cc3)cc2s1
COc1ccc(C2CC(c3cccs3)=Nc3ccccc3S2)cc1 (stereo not given)
Cc1ccccc1CSc1nnc(-c2ccccn2)n1C
CCOC(=O)c1c(C)[nH]c(C)c1S(=O)(=O)NCCN1CCN(c2ccccc2F)CC1
O=C(CSc1nnc(COc2cccc3cccnc23)o1)c1ccc(F)cc1
O=C(O)c1nn2c(C(F)(F)F)cc(-c3cccs3)nc2c1Cl
COc1ccc(CC(=O)Nc2cc(S(=O)(=O)Nc3ccc(OC)cc3)ccc2OC)cc1
COC(=O)c1sccc1NC(=O)CNC(=O)c1ccccc1
COC(=O)c1cc(C)sc1NC(=O)CC1Nc2ccccc2NC1=O (stereo not given)
CCOC(=O)c1cccc(OS(=O)(=O)Cc2ccccc2)c1
CCOc1ccccc1N1CC(C(=O)Nc2cccc(S(=O)(=O)N3CCCCC3)c2)CC1=O (stereo not given)
c1cc2cc(-c3c(-c4ccc5c(c4)OCO5)noc3-c3ccsc3)ccc2[nH]1
Cc1cc(C)cc(NC(=O)COC(=O)CC2CCCC2)c1
COc1cc(SC)ccc1C(=O)N(Cc1ccccc1)c1ccccn1
COC(=O)c1nc(-c2ccc(C)cc2)[nH]c1C(C)(C)C
O=C(O)CNC(=O)C(c1ccccc1)c1ccccc1
O=C(C[n+]1ccc(Cc2ccccc2)cc1)Nc1ccc([N+](=O)[O-])cc1Cl
CN(C)S(=O)(=O)c1cccc(NC(=O)c2ccc3c(c2)S(=O)(=O)N=C2CCCCCN23)c1
CC1Cc2cc(-c3csc(NC(=O)Cc4ccccc4)n3)ccc2N1S(C)(=O)=O (stereo not given)
CCN=C1NN=C(c2ccc(C)cc2)CS1
COc1cc(CCN(C(=O)c2cc3ccccc3[nH]2)C(c2ccccn2)c2nc3ccccc3[nH]2)cc(OC)c1 (stereo not given)
NS(=O)(=O)c1ccc(CCNC(=O)CCCCCNc2nc(=S)[nH]c3ccccc23)cc1
CC(C)(C)S(=O)(=O)Cc1nc(-c2ccc(Cl)c(Cl)c2)cs1
Fc1ccc(-c2nc3ccc(Cl)cn3c2Cc2cccc(Cl)c2)cc1
Cc1cc(C(N)=O)nn1-c1c(Cl)cc(Cl)cc1Cl
Cc1ccc(NC(=O)COC(=O)CCNS(=O)(=O)c2c(Cl)cccc2Cl)cc1
CSc1nnnn1-c1ccc(Cl)cc1
Cc1noc(C)c1S(=O)(=O)N(Cc1ccccc1)C(C)C
Cc1cccc(-n2cnc3cc([N+](=O)[O-])ccc32)c1
Cc1ccc(S(=O)(=O)N2CCCCC2C(=O)N2CCN(c3ccccc3F)CC2)cc1 (stereo not given)
COC(=O)c1cc(C(=O)c2c(C)cc3ccccn23)cc([N+](=O)[O-])c1
[O-][n+]1ccccc1/C=C/c1ccccc1
Fc1ccccc1C1CCN(Cc2nc(COc3ccccc3)no2)C1 (stereo not given)
CC(=O)c1ccc(OCC(=O)Nc2ccc3c(c2)CCC3)cc1
Cc1ccc(Cc2c(-c3cccc(Br)c3)nc3ccc(C)cn23)cc1
COc1ccc(S(=O)(=O)N2CCOc3ccccc32)cc1
COc1ccc(-c2csc(NC(=O)c3ccccc3S(C)(=O)=O)n2)cc1
O=C(OCC(=O)N1CCOCC1)c1cccc(S(=O)(=O)N2CCCc3ccccc32)c1
O=C(CCC(=O)N1CCN(c2ccc(F)cc2)CC1)c1ccc(F)cc1
COc1ccc(C(=O)Nc2cccc3ccccc23)cc1
Cc1cc(-c2ccc(C)c(S(=O)(=O)NCC3CCN(Cc4ccccc4F)CC3)c2)on1
O=S(=O)(c1cnc(Cl)c(Cl)c1)N1CCc2ccccc21
O=C(COC(=O)c1ccccc1O)NCCC1=CCCCC1
C=CCN(c1ccccc1)S(=O)(=O)c1ccc(Cl)c(C(=O)OCC(=O)NCCCN2CCCC2=O)c1
CCN(C(=O)COC(=O)CCc1ccccc1)c1ccccc1
